The record followed here is PubChem BioAssay (NCI).

Common to all, as to test: NCI-60 one-dose screen, 48 h (100 = growth as untreated, 0 = no growth, -100 = all killed)
What all share (conditions): 10 µM

Experiment [1] relates to T-47D breast.
In experiment [2] the test system is BT-549 breast.
Experiment [3] has as its system MDA-MB-435 melanoma.
The test system of experiment [4] is SW-620 colon.
Experiment [5] relates to MCF7 breast.
Experiment [6] has as its system HCT-116 colon.
Experiment [7] deals with HCC-2998 colon.
For experiment [8], the system named is KM12 colon.

Compounds without any hit were thinned out: in the full panel of roughly 83,000, 20% have a hit.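 Step 1: grow cells in 96-well plates. Step 2: add test compound at a single concentration. Step 3: incubate 48 h. Step 4: record percent growth.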 A number with no mark means an inactive call. The source made the active and inactive calls. The calls were made as follows: active = growth percent below 10; inactive = the rest.

As to `COc1cc2nc(Sc3sc(N)nc3C)n(-c3ccc(Oc4ccccc4)cc3)c(=O)c2cc1OC`, the growth in experiment [1] is 77.3%; in experiment [2], 71.3%; in experiment [3], 93.3%; in experiment [4] it was 81.2%; in experiment [5], 74.4%; in experiment [6], 47.4%. Further, the growth in experiment [7] is 80.4%; in experiment [8], 93.5%.
`NC1CCC(Nc2nc(NCc3cc(Cl)ccc3O)c3ncn(C4CCCC4)c3n2)CC1` (stereo not given): the growth in experiment [1] was -28% (active); in experiment [2], -21.2% (active); in experiment [3], -43.9% (active); in experiment [4], 3.11% (active); in experiment [5], -58.9% (active); in experiment [6], -17.6% (active). Also, the growth in experiment [7] was -39.5% (active); in experiment [8] it was 1.98% (active).
As for `Cc1ccc2c(c1)-c1cc(C)nn1-c1ccc(C#N)cc1O2`, the growth in experiment [1] was 51.8%; in experiment [2] it was 78.5%; in experiment [3], 8.67% (active); in experiment [4], 41%; in experiment [5], 42%; in experiment [6], 27.6%. For the same molecule, the values for the growth in experiment [7] and in experiment [8] were 90% and 56.9%, respectively.
As to `COc1ccc(/C=C2\SC(=S)N(CCCN3CCOCC3)C2=O)c(OC)c1`, the growth was 71.2% in experiment [1]; 96.1% in experiment [2]; 101% in experiment [3]; 105% in experiment [4]; 76% in experiment [5]; 92.2% in experiment [6]. For the same molecule, the growth in experiment [7] is 109%; in experiment [8], 97.2%.
In the case of `O=C(O)CN1C(=O)C=CC1=O`, the growth was 101% in experiment [1]; 114% in experiment [2]; 106% in experiment [3]; 107% in experiment [4]; 102% in experiment [5]; 107% in experiment [6]. For the same molecule, the growth is 107% in experiment [7] and 102% in experiment [8].
As for `Nc1cc(O)cc(O)c1`, the growth in experiment [1] was 89%; in experiment [2], 105%; in experiment [3], 106%; in experiment [4] it was 107%; in experiment [5], 98.3%; in experiment [6], 95.8%. The growth is 98.5% in experiment [7] and 99.7% in experiment [8].
Turning to `CCOC(=O)c1c(Cl)c2c(n1Cc1cccc(OC)c1)-c1oncc1CC2`, the growth in experiment [1] was 35.5%; in experiment [2] it was 21.7%; in experiment [3], -28% (active); in experiment [4], 34.5%; in experiment [5], 15.2%; in experiment [6], 18.5%. Also, the growth is 39.8% in experiment [7] and 25.9% in experiment [8].
For `CC(C)C[C@H](NC(=O)Cn1ccc(Nc2ccccc2)cc1=O)B(O)O`, the growth is -4.25% (active) in experiment [1]; 9.01% (active) in experiment [2]; -85.4% (active) in experiment [3]; 15% in experiment [4]; 28.2% in experiment [5]; -6.59% (active) in experiment [6]. Besides, the values for the growth in experiment [7] and in experiment [8] were 9.37% (active) and 36.1%, respectively.
`COCCNCC(O)Cn1c2ccc(Cl)cc2c2cc(Cl)ccc21` (stereo not given): the growth was -15.8% (active) in experiment [1]; 11.2% in experiment [2]; -83.1% (active) in experiment [3]; 2.98% (active) in experiment [4]; -64.8% (active) in experiment [5]; -5.18% (active) in experiment [6]. The results for the growth in experiment [7] and in experiment [8] were -30.1% (active) and 10.9%, respectively.
Turning to `COc1ccc(-c2n/c(=C\c3c(O)[nH]c4ccccc34)cc3c2=Nc2ccccc2-3)cc1`, the growth in experiment [1] is 84.8%; in experiment [2] it was 78.4%; in experiment [3] it was 4.87% (active); in experiment [4], -6.59% (active); in experiment [5] it was -22% (active); in experiment [6] it was -87.3% (active). For the same molecule, the values for the growth in experiment [7] and in experiment [8] were 17.8% and 5.41% (active), respectively.
On to `COc1cc(OC)cc(-c2ccc(-c3ccc(C(=N)N)cn3)o2)c1`, for which the growth in experiment [1] was -56.9% (active); in experiment [2], -3.57% (active); in experiment [3], -63.6% (active); in experiment [4], -90.3% (active); in experiment [5], -66.2% (active); in experiment [6], -86.5% (active). Moreover, the growth in experiment [7] is -87.4% (active); in experiment [8], -11.2% (active).
In the case of `O=C(Nc1ccc(OS(=O)(=O)Cc2ccccc2)cc1)C12CC3CC(CC(C3)C1)C2`, the growth in experiment [1] is 51.3%; in experiment [2] it was 71.2%; in experiment [3], 97.9%; in experiment [4] it was 25.3%; in experiment [5], 80.7%; in experiment [6], 63.9%. The growth in experiment [7] is 49.1%; in experiment [8], 42.4%.
For the molecule `COc1ccc(S(=O)(=O)Nc2ccc(OCc3nnc(-c4ccc(Cl)cc4)o3)c(F)c2)cc1`, the growth in experiment [1] is 9.53% (active); in experiment [2], 55%; in experiment [3], 64%; in experiment [4] it was 84.5%; in experiment [5], 42.8%; in experiment [6], 54.6%. Also, the results for the growth in experiment [7] and in experiment [8] were 74.2% and 56.3%, respectively.
For `COc1nc2c(c(=O)[nH]1)C(c1ccc(Oc3ccnc4cc(Cl)ccc34)c(OC)c1)C=C(c1cc(OC)c(OC)c(OC)c1)N2` (stereo not given), the growth in experiment [1] is 89.8%; in experiment [2] it was 91.7%; in experiment [3] it was 111%; in experiment [4] it was 102%; in experiment [5] it was 102%; in experiment [6] it was 94%. The growth is 97.6% in experiment [7] and 104% in experiment [8].
For the molecule `Cc1ccc2c3c(cccc13)-c1ccccc1C2=O`, the growth in experiment [1] is 84.9%; in experiment [2] it was 106%; in experiment [3], 98.9%; in experiment [4], 93%; in experiment [5], 96.6%; in experiment [6], 86.4%. The growth is 89% in experiment [7] and 54.4% in experiment [8].
